PubChem BioAssay

assay: small molecules captured by biotinylated probe aFSTL3 – biochemical, small-molecule microarray, fluorescence 635/667, stem cell growth factor project, primary screen (AID 1064); conditions: higher = more signal;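 also: measures binding of the biotinylated anti-FSTL3 antibody to printed compounds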

Compound	composite z-score
O=C/C=C/c1ccc2c(c1)OCO2	-0.23
CN(C)C(=O)[C@@]1(CCC(=O)OC(C)(C)C)N=C(c2ccc(OCCCO)cc2)O[C@H]1c1ccccc1	1.01
C=C(C(=O)CC[C@H](OC(C)=O)c1ccc(OCCO)cc1)C(C)C	-0.398
O=c1cccc(C=Cc2ccccc2)o1	0.236
C=CCC(OC(C)=O)[C@@H]1[C@@H](N(Cc2cccc3ccccc23)C(=O)c2cccc3ccccc23)c2cc(OCCCO)ccc2N1C(=O)c1ccc2ccccc2n1 (stereo partly drawn)	-0.218
COc1ccc(CCNC(=O)[C@@]2(c3ccc([N+](=O)[O-])cc3)CC(=O)N(CC34CC5CC(CC(C5)C3)C4)[C@@H]2c2ccc(CO)cc2)cc1	0.281
COCCOC(=O)N1C(=O)[C@@]2(c3ccccc31)[C@H](C(=O)Nc1nc3ccccc3s1)[C@H]1C(=O)O[C@H](c3ccccc3)[C@H](c3ccccc3)N1[C@@H]2c1ccc(OCCO)cc1	0.001
CC(C)(C)OC(=O)CC[C@@]1(C(=O)NCCN2CCOCC2)N=C(c2ccc(OCCCO)cc2)O[C@@H]1c1ccccc1	1.11
C=CC(COC(C)=O)NS(=O)(=O)c1ccc(Br)cc1 (stereo not drawn)	-0.647
[N-]=[N+]=Nc1ccccc1[C@H]1OC(c2ccc(OCCCO)cc2)=N[C@@]1(CCS(=O)(=O)c1ccccc1)C(=O)O	1.13
CC(C)NC(=O)[C@@H]1c2ccccc2C(=O)N(Cc2ccccc2)[C@H]1c1ccc(CO)cc1	0.726
COCCOC(=O)N1C(=O)[C@@]2(c3cc(C#CCC(C(=O)OC)C(=O)OC)ccc31)[C@H](c1ccc(O)cc1)N1[C@H](c3ccccc3)[C@H](c3ccccc3)OC(=O)[C@H]1[C@@H]2C(N)=O	-0.239
CC(C)c1ccc(NN2C(C(O)c3cccc(O)c3)C=CC3C(=O)N(c4ccccc4)C(=O)C32)cc1 (stereo not drawn)	0.0067

assay: binders from COS7 lysate, DM2A8 probe, primary screen, torsin A project, cell lysate, small-molecule microarray, fluorescence 635/667 (AID 1065); conditions: higher = more signal, COS7 lysate expressing mutant human TOR1A

Compound	composite z-score
O=C(OCCF)C1=CCC(c2cccc(Cl)c2)O1 (stereo not drawn)	0.0213
COC(=O)[C@@]1(Cc2ccc(OC)cc2)[C@H]2c3cc(C(=O)N4CCCC4)n(Cc4ccccn4)c3C[C@H]2CN1C(=O)c1ccccc1	0.765
CC(C)=CCCC(C)=CC(O)C1C=CC2C(=O)N(c3ccccc3)C(=O)C2N1Nc1ccccc1 (stereo not drawn)	0.135
[N-]=[N+]=NCc1ccccc1[C@H]1OC(c2ccc(OCCCO)cc2)=N[C@@]1(CCS(=O)(=O)c1ccccc1)C(=O)N1CCOCC1	0.525
COC(=O)[C@@]1(Cc2ccccc2)[C@H]2c3cc(C(=O)N4CCCC4)n(Cc4ccc(C)o4)c3C[C@H]2CN1C(=O)c1ccccc1	0.225
CC(C)OC(=O)CC(=O)CC(O)c1ccc(C#N)cc1 (stereo not drawn)	0.435
[N-]=[N+]=NCc1ccccc1C[C@]1(C(=O)O)N=C(c2ccc(OCCCO)cc2)O[C@H]1c1ccccc1	0.474
COC(=O)[C@@]1(Cc2ccc(OC)cc2)[C@H]2c3cc(C(=O)N(C)C)n(Cc4c(OC)[nH]cc(C)c4=O)c3C[C@H]2CN1C(=O)c1ccccc1	0.0954
O=c1cccc(CCc2ccccc2)o1	-0.322
CCCCCCCCCCC(O)C1C=CC2C(=O)N(Cc3ccccc3)C(=O)C2N1n1cnnc1 (stereo not drawn)	0.0622
COC(=O)C[C@@H]1C[C@H](C)[C@]2(O1)C(=O)N(Cc1ccccc1)c1ccc(NC(C)=O)cc12	0.108
C=CCOC(=O)[C@@H]1[C@H]2C(=O)O[C@H](c3ccccc3)[C@H](c3ccccc3)N2[C@H](c2ccc(OCCOC(=O)[C@@H]3C[C@@H]4C(=O)NCC(=O)N4[C@@H]3c3cccc(OCCO)c3)cc2)[C@@]12C(=O)Nc1ccc(I)cc12	0.948
CCCC[C@H]1OB(O)C[C@H]2C1=C(C)C[C@H]1C(=O)N(Cc3ccccc3)C(=O)[C@H]12	0.383
CC1CC/C=C\[C@H]2OC34C=CCN(Cc5ccccc5)C(=O)[C@H]3N(CCCCCO)C(=O)[C@@H]4C2C(=O)O1 (stereo partly drawn)	-0.467
CN(C)CCCNC(=O)[C@@]1(Cc2ccccc2I)c2ccccc2C(=O)N(Cc2ccccc2C(F)(F)F)[C@H]1c1ccc(CO)cc1	-1.14
COc1ccc([Si](C)(C)[C@@H]2[C@@H](CC(=O)N3CCC[C@H]3CO)O[C@]3(C(=O)N(C)c4c(Br)cc(C)cc43)[C@H]2C)cc1	0.264
COCC1=C2[C@@H](CCc3ccccc3)OB(O)C[C@@H]2[C@@H]2C(=O)N(Cc3ccccc3)C(=O)[C@@H]2C1	-0.138
COCCOC(=O)N1C(=O)[C@@]2(c3ccccc31)[C@H](C(=O)NC[C@H](O)c1ccccc1)[C@H]1C(=O)O[C@H](c3ccccc3)[C@H](c3ccccc3)N1[C@@H]2c1ccc(OCCO)cc1	0.591

Compound	composite z-score
C=CC[C@@H](OC(=O)Nc1ccc(OC)cc1)c1ccc(O)c2ccccc12	0.129
COCCOC(=O)N1C(=O)[C@@]2(c3cc(C#CCCO)ccc31)[C@H](c1ccccc1OCCO)N1[C@H](c3ccccc3)[C@H](c3ccccc3)OC(=O)[C@H]1[C@@H]2C(=O)N1CCN(c2ncccn2)CC1	-0.481
CCC[C@@H]1C=C(C(=O)O)[C@H](c2ccc(C)cc2)N1S(=O)(=O)c1ccc(C)cc1	0.0641
COc1ccc(C(O)C2C=CC3C(=O)N(c4ccccc4)C(=O)C3N2Nc2ccc([N+](=O)[O-])cc2)cc1OCc1ccccc1 (stereo not drawn)	-0.14
O=C/C=C/c1ccc2c(c1)OCO2	-0.508
CN(C)C(=O)[C@@]1(CCC(=O)OC(C)(C)C)N=C(c2ccc(OCCCO)cc2)O[C@H]1c1ccccc1	2.11
C=C(C(=O)CC[C@H](OC(C)=O)c1ccc(OCCO)cc1)C(C)C	0.194
O=c1cccc(C=Cc2ccccc2)o1	-0.609
C=CCC(OC(C)=O)[C@@H]1[C@@H](N(Cc2cccc3ccccc23)C(=O)c2cccc3ccccc23)c2cc(OCCCO)ccc2N1C(=O)c1ccc2ccccc2n1 (stereo partly drawn)	0.215
COc1ccc(CCNC(=O)[C@@]2(c3ccc([N+](=O)[O-])cc3)CC(=O)N(CC34CC5CC(CC(C5)C3)C4)[C@@H]2c2ccc(CO)cc2)cc1	0.441
COCCOC(=O)N1C(=O)[C@@]2(c3ccccc31)[C@H](C(=O)Nc1nc3ccccc3s1)[C@H]1C(=O)O[C@H](c3ccccc3)[C@H](c3ccccc3)N1[C@@H]2c1ccc(OCCO)cc1	0.686
CC(C)(C)OC(=O)CC[C@@]1(C(=O)NCCN2CCOCC2)N=C(c2ccc(OCCCO)cc2)O[C@@H]1c1ccccc1	1.4
C=CC(COC(C)=O)NS(=O)(=O)c1ccc(Br)cc1 (stereo not drawn)	0.58
[N-]=[N+]=Nc1ccccc1[C@H]1OC(c2ccc(OCCCO)cc2)=N[C@@]1(CCS(=O)(=O)c1ccccc1)C(=O)O	0.298
CC(C)NC(=O)[C@@H]1c2ccccc2C(=O)N(Cc2ccccc2)[C@H]1c1ccc(CO)cc1	0.0445
COCCOC(=O)N1C(=O)[C@@]2(c3cc(C#CCC(C(=O)OC)C(=O)OC)ccc31)[C@H](c1ccc(O)cc1)N1[C@H](c3ccccc3)[C@H](c3ccccc3)OC(=O)[C@H]1[C@@H]2C(N)=O	0.365
CC(C)c1ccc(NN2C(C(O)c3cccc(O)c3)C=CC3C(=O)N(c4ccccc4)C(=O)C32)cc1 (stereo not drawn)	0.422
